Measured values published in PubChem BioAssay.
Active and inactive are the calls of the source. No rule for the calls is given here.

These compounds were tested against Pantothenate synthetase (Mycobacterium tuberculosis (strain ATCC 25618 / H37Rv)) (UniProt P9WIL5) (assay: Recombinant Mtb pantothenate synthetase (PanC) inhibitors, coupled enzyme, confirmatory (AID 375;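 also: 0% = full reaction with vehicle and 100% = no enzyme background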)). Details: coupled enzyme assay; at 10 µM, hits give high values.
Sequence of Pantothenate synthetase (Mycobacterium tuberculosis (strain ATCC 25618 / H37Rv)) (P9WIL5 whole entry, looked up): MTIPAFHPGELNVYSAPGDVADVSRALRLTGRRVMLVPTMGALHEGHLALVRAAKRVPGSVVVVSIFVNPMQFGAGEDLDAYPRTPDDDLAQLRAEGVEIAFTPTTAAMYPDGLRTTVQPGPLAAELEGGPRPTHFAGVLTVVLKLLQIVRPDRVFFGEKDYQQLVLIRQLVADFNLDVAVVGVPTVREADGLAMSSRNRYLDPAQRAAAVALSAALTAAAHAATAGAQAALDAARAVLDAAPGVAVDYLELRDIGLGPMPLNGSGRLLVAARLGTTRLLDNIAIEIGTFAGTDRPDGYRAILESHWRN

SMILES | inhibition
COc1cc(NC(=O)CC(C)C)ccc1NC(=O)c1ccco1 | 1% (inactive)
CCOC(=O)C1CCN(c2nc3ccccc3nc2C(C#N)C(=O)OCCOC)CC1 (stereo not given) | 0% (inactive)
CC(C)Cn1c(=O)c(C2=NS(=O)(=O)c3ccccc3N2)c(O)c2ccccc21 | 2% (inactive)
Cc1c(/C(O)=C2/C(=O)C(=O)N(CCN3CCOCC3)C2c2cccnc2)cnn1-c1ccccc1 (stereo not given) | 1% (inactive)
CCc1nnc(NC(=O)c2ccc(S(=O)(=O)NC3CCCCC3)cc2)s1 | 0% (inactive)
NC(=O)CSc1cn(CCNC(=O)c2cccs2)c2ccccc12 | 0% (inactive)
C#CCSc1nnc(-c2ccccc2)c(=O)[nH]1 | 0% (inactive)
Cc1ccc2c(c1)C(N1CCCC1=O)CC(c1ccco1)N2 (stereo not given) | 0% (inactive)
CC1CC(C)CN(c2nc3c(c(=O)[nH]c(=O)n3C)n2CCCSc2nc3ccccc3s2)C1 (stereo not given) | 7% (inactive)
CC(=O)Nc1ccc(Cl)c(C(N)=O)c1 | 2% (inactive)
CCn1c(CNc2ccc(OC)cc2)nnc1SCC(=O)c1ccc(OC)cc1 | 0% (inactive)
CC(=O)Nc1c2c(nn1-c1ccc(C)cc1C)CSC2 | 0% (inactive)
Cc1ccc(-c2cc(C(F)(F)F)n3ncc(C(=O)O)c3n2)cc1 | 5% (inactive)
Cc1ccc(Nc2nc(N)nc(CN3CCCCCC3)n2)cc1 | 2% (inactive)
Cc1cc(C(=O)O)ccc1-n1c(C)ccc1C | 6% (inactive)
O=C(CN1CCN(c2ncccn2)CC1)Nc1ccccc1-n1cccc1 | 0% (inactive)
Cc1cc(C)nc(N2CCC(C(=O)NC3CCCCCC3)CC2)n1 | 1% (inactive)
Cc1ccc(S(=O)(=O)N2CCOCC2)cc1C(=O)Nc1ccccn1 | 0% (inactive)
COC(=O)c1nc(N)sc1-c1ccccc1 | 0% (inactive)
CCNC(=O)c1ccc(NS(=O)(=O)c2ccccc2)cc1 | 6% (inactive)

SMILES | inhibition
CCCCOc1ccc(-c2nnn(C(C)(C)C(=O)OC)n2)cc1 | 5% (inactive)
O=C(COC(=O)c1cnccn1)Nc1ccc2c(c1)OCO2 | 7% (inactive)
O=C(COC(=O)CCC(=O)c1cccs1)NCc1ccco1 | 0% (inactive)
Cc1c(NC(=O)c2ccc(Br)o2)c(=O)n(-c2ccccc2)n1C | 0% (inactive)
CN(C=C1C(=O)CC(C)(C)CC1=O)CCN1CCNCC1 | 1% (inactive)
COc1ccccc1OCC(=O)Nc1cccc(-c2nc3ccccc3o2)c1 | 0% (inactive)
c1ccc(Cn2nnc3c(N4CCCCCC4)ncnc32)cc1 | 7% (inactive)
O=C(Cn1c(SCC(=O)N2CCCc3ccccc32)nc2ccccc21)N1CCCC1 | 0% (inactive)
COC(=O)c1sc2ccccc2c1NC(=O)c1cccs1 | 2% (inactive)
CCCCCC#CCC#CCC#CCC#CCCCC(=O)O | 0% (inactive)
Nc1cc(C(=O)O)ccc1Nc1ccccc1 | 0% (inactive)
O=C(O)CCN1C(=O)c2ccccc2C1=O | 6% (inactive)
CCOc1cc(C2C3=C(CCCC3=O)N(C)C3=C2C(=O)CCC3)cc(Cl)c1O | 0% (inactive)
CCOC(=O)C1CCN(C(=O)CN(c2ccc(Cl)c(C(F)(F)F)c2)S(C)(=O)=O)CC1 | 4% (inactive)
Cc1c(C(=O)O)c(-c2ccccc2)nn1-c1ccccc1 | 2% (inactive)
COc1ccccc1C(=O)NCCc1nc2ccccc2n1C | 1% (inactive)
N#CC1=C(N)SC(N)=C(C#N)C1c1ccc(C(F)(F)F)cc1 | 0% (inactive)
CC1=C(C#N)C(=O)NC(C)(C)C1 | 0% (inactive)
O=C(Nc1ccccc1N1CCOCC1)c1ccc2ccccc2n1 | 0% (inactive)
CN(Cc1ccccc1)Cc1nc2c(c(=O)n(C)c(=O)n2C)n1Cc1ccc(Cl)cc1 | 0% (inactive)
